This is an account of results in PubChem BioAssay.

Activity calls are given as the source filed them.

Experiment [1] concerns Plasmodium falciparum Sir2 (PF13_0152, Sir2A). Briefly: Plasmodium falciparum Sir2A binding compounds – biochemical, small-molecule microarray, 635 nm fluorescence, primary screen (AID 1098).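 Note: score merges spot fluorescence intensity with its signal-to-noise ratio.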 The settings on record: fluorescence 635 nm, higher = more signal.
Experiment [2] in a line: probe aDKK1 binding to arrayed compounds – biochemical, biotinylated probe, 635/667 nm fluorescence, primary screen (AID 1099).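 Note: score merges 667nm spot fluorescence with signal to noise across triplicate slides.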 Particulars: small-molecule microarray, higher = more signal.
The nature of experiment [3]: probe aCHRDL2 binding to arrayed compounds – biochemical, biotinylated probe, 635/667 nm fluorescence, primary screen (AID 1100). The settings on record: small-molecule microarray, higher = more signal.
A short description of experiment [4]: change in splice reporter luminescence, either direction, cell-based, HEK293, spliceosome inhibition project, primary screen (AID 1101).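 Note: HEK293 cells carrying a splicing-competent luciferase reporter gene; test concentration not given here.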 The settings on record: HEK293 splicing luciferase reporter, 24 h, higher = more signal, called active from +8 up or from −8 down. On the technique in general: Reporter assays use an easily measured gene product as a stand-in for the process of interest.

Experiment [5] deals with Fibroblast growth factor 10 (Homo sapiens) (UniProt O15520). Briefly: compounds binding fibroblast growth factor 10 – biochemical, small-molecule microarray, 635 nm fluorescence, primary screen (AID 1102). The settings on record: FGF10 binding, fluorescence 635 nm, higher = more signal.
Experiment [6] concerns glycogen synthase kinase-3 (GSK3A per assay name; protocol says GSK3B). As to the kind of experiment: compounds binding glycogen synthase kinase-3 – biochemical, small-molecule microarray, 635 nm fluorescence, GSK3A, primary screen (AID 1103). Note: the record names both GSK3A and GSK3B. Particulars: fluorescence 635 nm, higher = more signal.
For experiment [7], the target named is Epidermal growth factor receptor (Homo sapiens) (UniProt P00533). As to the kind of experiment: compounds binding epidermal growth factor receptor – biochemical, small-molecule microarray, 635 nm fluorescence, primary screen (AID 1104).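 Note: score merges 667 nm emission intensity with spot signal to noise over triplicate slides.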 The settings on record: EGFR binding, higher = more signal.
Experiment [8] has as its target Follistatin-related protein 3 (Homo sapiens) (UniProt O95633). As to the kind of experiment: compounds binding follistatin-related protein 3 – biochemical, small-molecule microarray, 635 nm fluorescence, primary screen (AID 1105).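 Note: score merges emission near 667 nm and signal to noise per printed spot across three slides.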 The settings on record: FSTL3 binding, higher = more signal.
Experiment [9] has as its target Dickkopf-related protein 1 (Homo sapiens) (UniProt O94907). Briefly: small molecules binding DKK1 protein – biochemical, small-molecule microarray, 635 nm fluorescence scan, primary screen (AID 1106).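 Note: score merges emission near 667 nm with signal to noise over three replicate slides.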 The settings on record: higher = more signal.
Experiment [10] relates to Inhibin beta A chain (activin A). As to the kind of experiment: small molecules binding activin A – biochemical, small-molecule microarray, 635 nm fluorescence scan, primary screen (AID 1107).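 Note: mouse activin A protein probed at 4.33 µg/mL on printed slides; score merges bound-protein fluorescence near 667 nm with spot signal-to-noise.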 The settings on record: INHBA, higher = more signal.
The test system of experiment [11] is Human papillomavirus type 1a protein E7 (residues 44-93). Briefly: small molecules binding HPV E7 44-93 – biochemical, small-molecule microarray, residues 44-93, 635 nm fluorescence, primary screen (AID 1108).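 Note: E7 fragment applied at 1 µg/mL in TBST for 1 h at 4 C; score combines spot fluorescence with its signal to noise ratio.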 The settings on record: fluorescence 635 nm, higher = more signal.
Experiment [12] can be described thus: hepatitis C replication reporter changes, two-sided – Huh7 cells, luciferase reporter, HCV replication inhibitor project, primary screen (AID 1109).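 Note: huh7 hepatoma cells harbouring a luciferase neomycin HCV replicon reporter; luciferase luminescence as measure of HCV replicon replication; test concentration not given here.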 Particulars: Huh7 HCV replicon luciferase reporter, 48 h; higher = more signal.
In experiment [13] the target is Left-right determination factor 2 (Homo sapiens) (UniProt O00292). As to the kind of experiment: small molecules binding LEFTY2 protein – biochemical, small-molecule microarray, 635 nm fluorescence scan, primary screen (AID 1110). The settings on record: higher = more signal.
In experiment [14] the target is Calmodulin-1 (Homo sapiens) (UniProt P0DP23). As to the kind of experiment: small molecules binding calmodulin-1 with EGTA – biochemical, small-molecule microarray, Cy5-labelled CALM1, profiling panel (AID 1111).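 Note: labelled calmodulin applied in Tris saline Tween buffer holding calcium plus EGTA and DTT.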 Particulars: Cy5-CALM1 binding fluorescence, higher = more signal.
Experiment [15] has the same target. Briefly: small molecules binding Ca-loaded calmodulin-1 – biochemical, small-molecule microarray, Cy5-labelled CALM1, plus calcium, artefact control for SMM control-protein annotation, profiling panel (AID 1112).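 Note: score merges spot fluorescence with signal to noise from triplicate slides.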 Particulars: Cy5-CALM1 binding fluorescence, higher = more signal.
A short description of experiment [16]: probe aWnt5a binding to arrayed compounds – biochemical, biotinylated probe, 635/667 nm fluorescence, primary screen (AID 1113).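 Note: score merges 667 nm fluorescence intensity with signal-to-noise per printed feature.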 Particulars: small-molecule microarray, higher = more signal.
Experiment [17] is described as follows: probe aShh binding to arrayed compounds – biochemical, biotinylated probe, 635/667 nm fluorescence, primary screen (AID 1114).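 Note: probe is biotin-labelled aShh protein from a stem cell growth factor screen; measures binding of labelled protein to compounds printed on the slide; score merges feature fluorescence at 667 nm with signal-to-noise.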 Particulars: small-molecule microarray, higher = more signal.
Experiment [18] is described as follows: probe aNog binding to arrayed compounds – biochemical, biotinylated probe, 635/667 nm fluorescence, primary screen (AID 1115).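 Note: probe is biotinylated aNog protein used at 0.15 µg/mL for 1 h at 4 C; z-score combines 667 nm fluorescence of each spot with its signal to noise.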 Particulars: small-molecule microarray, higher = more signal.
The target in experiment [19] is Torsin-1A-interacting protein 1 (Homo sapiens) (UniProt Q5JTV8). Briefly: compound microarray binding of lysate hLAP1 – cell lysate, small-molecule microarray, COS7 lysate, 635/667 nm fluorescence, primary screen (AID 1116). The settings on record: 635 nm fluorescence, higher = more signal.
In experiment [20] the target is Alpha-bungarotoxin (Bungarus multicinctus) (UniProt P60615). Briefly: compounds binding labelled alpha-BTX control protein – biochemical, small-molecule microarray, Alexa647 label, 635/667 nm fluorescence, artefact control for SMM control protein annotation, profiling panel (AID 1117). Particulars: alpha-BTX-A647 binding fluorescence, higher = more signal.
Sequence of Alpha-bungarotoxin (Bungarus multicinctus) (P60615 whole entry, looked up): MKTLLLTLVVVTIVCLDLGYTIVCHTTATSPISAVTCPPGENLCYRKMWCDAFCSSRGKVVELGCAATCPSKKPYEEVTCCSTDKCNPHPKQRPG

Sequence of Dickkopf-related protein 1 (Homo sapiens) (O94907 whole entry, looked up): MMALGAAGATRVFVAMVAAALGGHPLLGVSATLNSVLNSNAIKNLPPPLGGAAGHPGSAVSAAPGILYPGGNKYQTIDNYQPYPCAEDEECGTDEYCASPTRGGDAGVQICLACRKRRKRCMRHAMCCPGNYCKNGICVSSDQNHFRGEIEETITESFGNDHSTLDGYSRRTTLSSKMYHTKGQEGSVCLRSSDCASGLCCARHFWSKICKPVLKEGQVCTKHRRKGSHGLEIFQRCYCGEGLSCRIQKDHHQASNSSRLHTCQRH
Sequence of Torsin-1A-interacting protein 1 (Homo sapiens) (Q5JTV8 whole entry, looked up): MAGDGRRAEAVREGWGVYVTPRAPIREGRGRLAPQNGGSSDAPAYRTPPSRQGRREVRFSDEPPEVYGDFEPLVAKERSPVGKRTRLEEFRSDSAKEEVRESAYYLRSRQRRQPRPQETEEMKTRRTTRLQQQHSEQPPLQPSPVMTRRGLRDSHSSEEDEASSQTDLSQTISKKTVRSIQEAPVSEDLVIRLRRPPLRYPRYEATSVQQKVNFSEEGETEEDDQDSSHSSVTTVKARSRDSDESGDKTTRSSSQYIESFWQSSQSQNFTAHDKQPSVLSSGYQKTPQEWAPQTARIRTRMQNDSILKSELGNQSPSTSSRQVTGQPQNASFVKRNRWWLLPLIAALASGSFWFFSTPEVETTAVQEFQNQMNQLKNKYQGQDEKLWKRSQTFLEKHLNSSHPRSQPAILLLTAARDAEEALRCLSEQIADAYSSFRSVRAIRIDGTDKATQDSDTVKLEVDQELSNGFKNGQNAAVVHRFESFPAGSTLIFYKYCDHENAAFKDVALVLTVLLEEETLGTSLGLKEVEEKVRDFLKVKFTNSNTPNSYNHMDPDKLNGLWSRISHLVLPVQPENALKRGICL
Sequence of Epidermal growth factor receptor (Homo sapiens) (P00533 whole entry, looked up): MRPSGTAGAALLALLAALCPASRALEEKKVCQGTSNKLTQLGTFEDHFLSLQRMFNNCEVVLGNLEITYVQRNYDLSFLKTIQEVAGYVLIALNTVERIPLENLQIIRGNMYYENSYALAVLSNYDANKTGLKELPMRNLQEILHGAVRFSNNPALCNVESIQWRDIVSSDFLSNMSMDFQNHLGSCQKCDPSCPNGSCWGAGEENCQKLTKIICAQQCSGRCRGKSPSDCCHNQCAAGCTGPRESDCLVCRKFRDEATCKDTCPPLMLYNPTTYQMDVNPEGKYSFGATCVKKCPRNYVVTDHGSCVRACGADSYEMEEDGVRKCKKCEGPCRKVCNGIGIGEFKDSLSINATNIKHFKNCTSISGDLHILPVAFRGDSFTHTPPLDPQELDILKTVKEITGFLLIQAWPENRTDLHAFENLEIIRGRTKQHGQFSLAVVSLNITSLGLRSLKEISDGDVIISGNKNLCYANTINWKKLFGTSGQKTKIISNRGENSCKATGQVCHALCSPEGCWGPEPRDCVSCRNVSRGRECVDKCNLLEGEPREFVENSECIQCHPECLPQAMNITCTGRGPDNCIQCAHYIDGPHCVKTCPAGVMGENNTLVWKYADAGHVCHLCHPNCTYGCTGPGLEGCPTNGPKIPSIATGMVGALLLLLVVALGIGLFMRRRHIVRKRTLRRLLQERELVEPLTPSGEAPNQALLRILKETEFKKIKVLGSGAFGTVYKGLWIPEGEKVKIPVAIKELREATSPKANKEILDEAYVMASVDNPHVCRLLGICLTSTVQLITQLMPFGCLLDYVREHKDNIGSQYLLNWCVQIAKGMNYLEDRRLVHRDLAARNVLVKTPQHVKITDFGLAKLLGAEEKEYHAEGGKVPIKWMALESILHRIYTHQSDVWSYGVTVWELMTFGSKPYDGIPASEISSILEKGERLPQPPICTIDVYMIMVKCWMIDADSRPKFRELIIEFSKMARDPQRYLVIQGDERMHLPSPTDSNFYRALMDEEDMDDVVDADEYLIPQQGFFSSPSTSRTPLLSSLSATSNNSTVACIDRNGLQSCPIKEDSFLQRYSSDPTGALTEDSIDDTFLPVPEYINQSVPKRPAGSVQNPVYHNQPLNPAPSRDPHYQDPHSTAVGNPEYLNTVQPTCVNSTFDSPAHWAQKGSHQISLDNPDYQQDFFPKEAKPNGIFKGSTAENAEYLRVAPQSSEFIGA
Sequence of Fibroblast growth factor 10 (Homo sapiens) (O15520 whole entry, looked up): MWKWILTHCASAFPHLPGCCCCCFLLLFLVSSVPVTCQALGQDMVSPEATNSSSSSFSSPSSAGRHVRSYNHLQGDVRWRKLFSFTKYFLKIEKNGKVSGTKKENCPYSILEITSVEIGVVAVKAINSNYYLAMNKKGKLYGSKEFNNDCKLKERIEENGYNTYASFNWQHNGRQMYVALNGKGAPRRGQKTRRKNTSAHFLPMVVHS
Sequence of Follistatin-related protein 3 (Homo sapiens) (O95633 whole entry, looked up): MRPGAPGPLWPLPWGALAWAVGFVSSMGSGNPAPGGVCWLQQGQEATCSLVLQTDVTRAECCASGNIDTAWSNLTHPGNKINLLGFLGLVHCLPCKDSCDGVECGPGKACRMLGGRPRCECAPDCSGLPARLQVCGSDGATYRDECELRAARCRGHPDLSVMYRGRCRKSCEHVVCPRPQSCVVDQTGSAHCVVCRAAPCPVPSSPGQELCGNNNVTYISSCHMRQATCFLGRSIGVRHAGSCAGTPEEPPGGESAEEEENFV
Sequence of Left-right determination factor 2 (Homo sapiens) (O00292 whole entry, looked up): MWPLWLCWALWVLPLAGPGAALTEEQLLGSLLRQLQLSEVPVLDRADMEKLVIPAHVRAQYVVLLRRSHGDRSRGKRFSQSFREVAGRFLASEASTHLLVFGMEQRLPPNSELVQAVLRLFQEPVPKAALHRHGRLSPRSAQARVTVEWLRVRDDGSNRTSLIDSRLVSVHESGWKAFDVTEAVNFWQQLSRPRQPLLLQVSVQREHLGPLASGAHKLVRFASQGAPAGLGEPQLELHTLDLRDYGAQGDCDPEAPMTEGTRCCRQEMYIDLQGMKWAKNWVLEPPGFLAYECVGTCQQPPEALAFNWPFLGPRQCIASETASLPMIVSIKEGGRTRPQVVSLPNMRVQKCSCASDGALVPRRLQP

On to `C=CC[C@]1(C(=O)O)N=C(c2ccc(OCCCO)cc2)O[C@H]1c1ccccc1CN=[N+]=[N-]`, for which the composite z-score in experiment [1] was 1.74; in experiment [2], 0.177; in [3] it was 0.559; in experiment [5] it was -0.222; in experiment [6] it was -0.341; in experiment [7], -0.0348. Moreover, the composite z-score in [8] was 0.0521; in [9], -0.128; in experiment [10], 1.35; in experiment [11] it was -0.907; in experiment [13] it was -0.46; in experiment [14], 0.371. Further, the composite z-score in experiment [15] was 0.939; in experiment [16], -0.0977; in [17] it was -0.0209; in experiment [18], -0.0554; in [19], 0.371; in experiment [20] it was -0.445. In addition, the z-score in experiment [4] was -0.611 (inactive); in [12] it was -0.439.

`COc1ccccc1CN1C(=O)c2ccccc2[C@](Cc2ccccc2I)(C(=O)NCc2ccccc2)[C@@H]1c1ccc(CO)cc1`: the composite z-score in [1] is 0.17; in experiment [2], 0.131; in [3] it was 0.875; in experiment [5] it was 0.184; in experiment [6], -0.0893; in [7], -0.593. In addition, the composite z-score in experiment [8] was -0.457; in experiment [9] it was -0.341; in [10], 0.9; in experiment [11], 0.0977; in experiment [13], -0.703; in experiment [14], 0.0656. Further, the composite z-score was 0.556 in experiment [15]; 0.037 in [16]; -0.264 in [17]; -0.268 in experiment [18]; -0.0999 in [19]; 1.05 in [20]. The values for the z-score in experiment [4] and in experiment [12] were 0.164 (inactive) and -0.641, respectively.

Turning to `O=C1C[C@@](C(=O)O)(c2ccc([N+](=O)[O-])cc2)[C@@H](c2ccc(CO)cc2I)N1C1CCCCC1`, the composite z-score is 1.24 in [1]; -0.162 in experiment [2]; 0.862 in experiment [3]; 1.27 in experiment [5]; -0.428 in experiment [6]; 0.126 in [7]. In addition, the composite z-score in [8] was 0.596; in experiment [9] it was -0.605; in [10] it was 0.775; in experiment [11], -0.549; in experiment [13], -0.27; in experiment [14], 1.6. For the same compound, the composite z-score in [15] was 0.734; in experiment [16] it was 0.0194; in experiment [17], -0.299; in [18] it was -0.103; in experiment [19], -0.126; in experiment [20] it was 1.28. The z-score in experiment [4] is -2.72 (inactive); in experiment [12] it was -1.32.

In the case of `[N-]=[N+]=NCc1ccccc1C[C@]1(C(=O)NCc2ccccc2)COC(c2ccc(OCCCO)cc2)=N1`, the composite z-score in [1] was 0.518; in experiment [2], -0.109; in [3], 0.681; in [5] it was 0.447; in experiment [6] it was 0.431; in experiment [7], 0.0245. The composite z-score was -0.109 in [8]; -0.874 in experiment [9]; 0.743 in experiment [10]; 0.953 in experiment [11]; -0.0623 in experiment [13]; 0.614 in experiment [14]. For the same compound, the composite z-score was 0.345 in [15]; 0.027 in experiment [16]; 0.0483 in [17]; -0.415 in experiment [18]; 1.04 in experiment [19]; 0.188 in experiment [20]. Also, the z-score in [4] was -0.426 (inactive); in [12] it was -3.59.

Take `COc1cc(CO)cc(I)c1O[C@H]1C=C(C(=O)NCCO)C[C@@H](N(CCc2cccc(F)c2)C(=O)CCC2CCCC2)[C@@H]1O`: the composite z-score in experiment [1] was 1.1; in experiment [2], 0.0556; in experiment [3], 0.252; in experiment [5] it was 1.54; in [6], 1.01; in experiment [7], -0.261. For the same compound, the composite z-score in [8] is 0.716; in [9], 0.897; in experiment [10] it was 0.733; in experiment [11] it was 1.43; in [13], 0.195; in [14] it was 2.15. Also, the composite z-score was 2.16 in experiment [15]; 0.277 in experiment [16]; 0.0952 in experiment [17]; -0.144 in experiment [18]; 2.99 in [19]; -0.242 in [20]. In addition, the z-score in [4] is -1.37 (inactive); in [12] it was -4.65.

On to `[N-]=[N+]=Nc1ccccc1[C@@H]1OC(c2ccc(OCCCO)cc2)=N[C@]1(CCS(=O)(=O)c1ccccc1)C(=O)N1CCCCC1`, for which the composite z-score is 1.39 in experiment [1]; 1.63 in [2]; 1.41 in [3]; 1.05 in [5]; 0.85 in experiment [6]; 0.098 in [7]. Also, the composite z-score in [8] is 0.811; in experiment [9], -0.423; in [10], 1.36; in experiment [11] it was 1.22; in experiment [13], -0.175; in [14] it was 2.16. Further, the composite z-score in [15] is 1.26; in [16], 0.129; in experiment [17], 0.408; in experiment [18] it was 0.755; in [19] it was 1.79; in experiment [20], 3.01. The z-score in experiment [4] was -0.261 (inactive); in [12], 0.0018.
